# Bioassay records (PubChem)
# In the library only some 3.8% were active in any assay of this set; here they are far more common.
# Hsp70 act = Hsp70 transcriptional activation, primary screen; HeLa Hsp70 promoter luciferase reporter, luminescence; scaled: vehicle 0, proteasome-inhibitor control 100%; AID 1203; activation, % at 10 µM; actives 0.04% (n = 200,000);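 active = activation above the mean across all tested compounds plus 3 SD, cutoff set per campaign, cut at about 5.5% in these data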;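 note: 100% = MG132 at 30 µM as the positive control and 0% = DMSO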
# pCIP destab = lowers stability of the mouse p/CIP coactivator protein; F442A p/CIP-EGFP cells, EGFP fluorescence, 16 h; Q05BA5; decrease of EGFP signal, % at 10 µM; actives 0.01% (n = 290,000);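 active = EGFP signal decrease of at least 30% at 10 µM or well 3 SD below plate mean, unless failing retest; inactive = the rest, including hits failing retest or dose response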
# Target sequence (Q05BA5 1-1403): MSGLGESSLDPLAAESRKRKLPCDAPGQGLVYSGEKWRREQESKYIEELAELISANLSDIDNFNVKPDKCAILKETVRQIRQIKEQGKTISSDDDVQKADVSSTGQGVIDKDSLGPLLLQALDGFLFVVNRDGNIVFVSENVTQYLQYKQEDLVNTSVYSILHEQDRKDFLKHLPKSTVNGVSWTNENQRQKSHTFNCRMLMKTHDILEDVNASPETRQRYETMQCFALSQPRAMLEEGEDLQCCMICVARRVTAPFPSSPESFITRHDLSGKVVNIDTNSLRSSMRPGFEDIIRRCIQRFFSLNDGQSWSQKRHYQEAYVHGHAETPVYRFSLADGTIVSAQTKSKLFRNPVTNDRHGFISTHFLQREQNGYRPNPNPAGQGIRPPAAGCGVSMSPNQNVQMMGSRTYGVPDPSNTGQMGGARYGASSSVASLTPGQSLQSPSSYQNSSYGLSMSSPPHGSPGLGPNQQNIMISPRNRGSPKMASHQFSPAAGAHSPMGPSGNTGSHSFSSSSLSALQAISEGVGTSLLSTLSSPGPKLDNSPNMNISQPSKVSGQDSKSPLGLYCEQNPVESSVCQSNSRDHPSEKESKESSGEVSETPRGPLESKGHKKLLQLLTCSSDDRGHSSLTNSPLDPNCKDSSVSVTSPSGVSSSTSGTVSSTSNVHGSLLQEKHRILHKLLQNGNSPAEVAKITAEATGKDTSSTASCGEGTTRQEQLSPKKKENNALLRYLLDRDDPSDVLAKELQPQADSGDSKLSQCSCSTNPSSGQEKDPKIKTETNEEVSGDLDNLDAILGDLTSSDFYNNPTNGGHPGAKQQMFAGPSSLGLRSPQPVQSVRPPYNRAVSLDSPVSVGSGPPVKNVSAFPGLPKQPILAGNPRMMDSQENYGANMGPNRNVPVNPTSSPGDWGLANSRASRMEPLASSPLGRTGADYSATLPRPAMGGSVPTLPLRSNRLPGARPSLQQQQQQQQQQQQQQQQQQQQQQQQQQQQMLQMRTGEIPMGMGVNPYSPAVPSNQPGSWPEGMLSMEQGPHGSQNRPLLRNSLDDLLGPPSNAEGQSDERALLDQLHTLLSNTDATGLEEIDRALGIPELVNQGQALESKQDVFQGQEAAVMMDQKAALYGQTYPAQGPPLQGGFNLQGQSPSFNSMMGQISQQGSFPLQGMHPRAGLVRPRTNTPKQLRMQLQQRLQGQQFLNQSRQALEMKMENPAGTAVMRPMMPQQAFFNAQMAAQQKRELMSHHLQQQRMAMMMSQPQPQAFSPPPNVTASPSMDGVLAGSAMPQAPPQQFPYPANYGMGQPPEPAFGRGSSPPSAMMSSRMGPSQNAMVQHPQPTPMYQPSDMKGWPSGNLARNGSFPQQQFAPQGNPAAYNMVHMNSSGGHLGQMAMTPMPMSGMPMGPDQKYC
# HSF1 inhib = HSF1 inhibition. AID 2098. NIH3T3-HGL HSE-luciferase, MG132-induced, luminescence 8 h; active compounds read low. actives 0.77% (n = 300,000). activity change, negative = inhibition, % at 7.5 µM (by protocol);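 active = more than half of replicate wells show activity change below -50%, luminescence cut by over half; inconclusive = some wells, but at most half, below -50%; inactive = no replicate well below -50%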;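 note: luciferase reports HSF-1 transcriptional activity via heat shock element; 0% = median of DMSO wells and -100% = zero luminescence signal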
# HSP90 refold inh = inhibitors of HSP90 luciferase refolding in rabbit reticulocyte lysate. inhibition, % at 5.6 µM. luciferase refolding luminescence, 3 h. actives 0.91% (n = 290,000);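 active = inhibition above the screen-wide mean plus 3 SD, computed separately per campaign, cut at about 16% in these data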;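 note: 0% = DMSO wells and 100% = 60 µM geldanamycin wells; inhibitors lower the luminescence because luciferase stays unfolded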
# HSF1 activator = increases HSF-1 driven luciferase reporter signal | NIH3T3-HGL HSF-1 luciferase reporter, MG132, 8 h; 100% = twice DMSO control signal | activation, % at 9 µM | actives 1.7% (n = 300,000);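 active = mean replicate activation of at least 50% with a set share of replicates each reaching 50%; inconclusive = only one of those two conditions met; inactive = mean below 50% and too few replicates reaching it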;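 note: 0% = median of the neutral control wells and 100% = twice that signal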
# NALP1 yeast inh = inhibitors of NALP1 inflammasome in yeast; actives 0.61% (n = 280,000); S. cerevisiae NALP1/ASC/caspase-1 growth, X-gal OD620, 72 h; inhibition, % at 10 µM; in the data active = inhibition mostly above about 24%, no sharp cut-off; inactive = mostly below about 32%
# An asterisk follows results filed as active; ? = inconclusive; . = not tested or not shown; ! = not confirmed by another sample.
SMILES,Hsp70 act,pCIP destab,HSF1 inhib,HSP90 refold inh,HSF1 activator,NALP1 yeast inh
Cc1ccc2c(c1)/C(=C/c1ccccc1F)C(=O)N2,.,-5.3,12.4,-2.8,5.0,6.2
COc1cc(OC)c(OC)cc1CNc1nnnn1C,.,-10.8,-6.7,4.8,-9.9,0.2
OCCc1c[nH]c2ccc(C(F)(F)F)cc12,.,-4.9,-27.4,-1.1,-46.8,-0.9
c1ccc(CCNc2nc(-c3ccncc3)cs2)cc1,-0.2,-12.6,14.8,-2.8,10.0,-14.7
Cc1nc(NC(=S)NC(=O)COc2ccccc2Cl)ccc1Br,-0.4,-1.1,4.3,0.0,21.5,-1.3
O=C(O)CN1CCc2ccccc2C1,-0.1,-11.3,-0.3,-1.5,6.8,31.8*
O=C(CSc1nc2ccccc2o1)Nc1nc(-c2ccccc2)cs1,0.0,2.6,-55.8*,6.0,-59.9,21.9
CCn1c(O)c(N=Nc2ccc3ccccc3n2)c2ccccc21,.,-16.5,4.4,0.5,20.2,5.6
COc1ccc(C(=O)CSc2nnc(CC(=O)Nc3ccccc3OC)n2C)cc1,0.0,-4.2,0.6,1.9,-1.6,-13.1
O=C(Cn1c(=O)sc2ccccc21)Nc1ccc(O)cc1,-0.4,16.8,.,2.0,.,6.4
COc1ccc(N(CC(=O)NCc2ccccc2OC)S(=O)(=O)c2ccc(C)cc2)cc1Cl,.,-14.6,-1.1,4.4,4.1,12.1
Cc1ccc(C(=O)OCn2ncc(Cl)c(Cl)c2=O)cc1,87.7*,-37.2,-93.6*,-0.6,-94.7,-7.3
Cc1ccc(-c2cn(S(=O)(=O)c3ccc(C)cc3)nc2N)cc1,-0.2,-8.2,26.0,-4.3,69.7*,2.6
C/C(=N\NC(=S)NCc1ccccc1)c1ccc(C)o1,-0.1,-12.4,4.0,0.4,27.0,-11.6
COc1cccc(N/C=C/C(=O)c2ccc(Cl)cc2)c1,-0.2,-5.1,2.4,-6.5,12.3,16.5
Cc1ccc(-c2nc3ccccc3[nH]2)s1,-0.3,12.4,30.6,5.8,51.0*,18.0
CN(CC(=O)Nc1ccccc1Cl)C(=O)COC(=O)c1cnccn1,.,-10.7,-7.6,2.2,2.6,9.0
CN(C)CCCNC(=O)N1c2ccccc2C=Cc2ccccc21,.,5.9,-6.1,-0.1,15.8,6.8
Oc1ccc(N=Nc2ccccc2C(F)(F)F)c2cccnc12,.,2.5,-65.8*,-1.3,-71.8,5.6
C/C(CC(=O)Nc1ccccc1C(F)(F)F)=N\NC(=O)c1cnccn1,.,.,-84.3*,.,-88.0,.
Cc1ccc(-c2nnn(CC(=O)N3CCCc4ccccc43)n2)cc1,-0.1,4.0,11.2,-2.3,57.3*,2.4
COc1ccccc1N1CCN(/N=C\c2ccc(C)o2)CC1,-0.1,-0.4,30.8,-1.9,63.2*,23.6
C/C(=N\N=C(/N)c1nonc1N)c1ccc2c(c1)OCO2,.,-7.2,53.1,4.8,100.8*,.
O=c1c2ccccc2oc2cc(C#Cc3ccccn3)ccc12,.,.,40.3,.,62.6*,.
O=C(NN/C(=N/S(=O)(=O)c1ccc(Cl)cc1)c1ccccc1)c1cccc(Cl)c1,.,3.4,16.1,-0.2,51.9*,-12.3
SMILES,Hsp70 act,pCIP destab,HSF1 inhib,HSP90 refold inh,HSF1 activator,NALP1 yeast inh
O=C(c1cc(COc2ccc(F)c(F)c2)on1)N1CCN(C/C=C/c2ccccc2)CC1,.,1.2,14.0,-0.2,26.0,13.8
N/C(=N\N=C\c1cccc(O)c1)c1nonc1N,0.0,-2.3,15.6,29.2*,49.4,2.4
COCCCN1CCN(C2Cc3ccccc3Sc3ccc(Cl)cc32)CC1 (configuration not stated),-0.2,-3.5,-0.7,6.6,16.6,53.6*
Cc1ccc(-n2c(C)cc(C(=O)COc3c(CO)cc(F)cc3CO)c2C)cc1C,-0.1,1.5,11.1,5.5,56.3*,25.7
CC(NC(=O)c1ccncc1)C(c1cccs1)N1CCOCC1 (configuration not stated),-0.3,6.3,2.7,-1.9,4.5,9.9
O=C(CN1C(=O)S/C(=C\C=C\c2ccccc2)C1=O)Nc1ccc(O)cc1,-0.1,-2.7,37.3,2.5,58.8*,27.1
CC(=O)c1cccc(NC(=O)C2CC(=O)N(CCc3ccccc3)C2)c1 (configuration not stated),0.0,8.7,-59.2*,-6.5,-68.1,21.7
O=C(O)c1c(-c2ccccc2)oc2ccc(O)cc12,.,2.4,-0.6,-3.7,29.5,-12.7
O=C(CNC(=O)c1ccc(S(=O)(=O)N2CCCC2)cc1)N/N=C/c1ccc(F)cc1,-0.1,-2.6,-15.0,-2.6,-26.8,1.9
Brc1ccc(-c2noc(-c3ccccn3)n2)o1,.,4.0,23.2,11.3,36.0,26.2
COc1ccc(C)cc1S(=O)(=O)N(C)CC(=O)N1CCN(C)CC1,0.1,6.9,6.4,0.9,-1.7,39.6*
Cn1c(CNC(=O)CNC(=O)Cc2ccccc2)cc(=O)n(C)c1=O,.,-0.4,-0.5,-0.3,4.5,9.9
O=C(NCc1ccco1)c1cc(-c2cccs2)on1,0.3,-12.3,63.3,0.0,71.7*,12.8
CCC(=O)NC(=S)Nc1ccc(NC(=O)COc2ccc(Cl)c(C)c2)cc1,0.1,-6.7,45.2,-4.9,79.2*,25.3
Cc1ccc(-c2csc(NC(=O)c3ccc(C)o3)n2)cc1,0.3,-4.7,8.9,-1.9,19.2,37.7
CC(O)c1nc2ccccc2n1Cc1nnc(-c2ccc(Cl)cc2)o1 (configuration not stated),-0.1,-1.6,-55.7*,-0.8,-68.1,0.7
O=C(Nc1ccccc1F)C(=Cc1sc(N2CCOCC2)nc1-c1ccccc1)C(=O)Nc1ccccc1F,0.0,-28.5,16.0,-4.9,63.9*,23.5
O=C(NCCN1CCCC1)c1ccc(Cl)cc1,-0.5,-4.7,-3.3,-2.5,-15.7,-3.6
CC(C)c1nc2cc(C(=O)NC(c3cccnc3)C(F)(F)F)ccc2o1 (configuration not stated),.,-5.9,-7.9,0.8,-11.4,2.5
CN(C)CCCNS(=O)(=O)c1cc(Cl)c(Cl)cc1Cl,.,3.0,.,-1.2,.,5.5
Nc1c(-c2ccccc2)nc(Cl)nc1-c1ccccc1,-0.3,4.5,-3.7,-0.1,-8.2,33.8*
Nc1c(-c2cccc(Cl)c2)cnc2c(-c3ccccc3)cnn12,.,0.3,25.6,0.9,64.4*,22.8
COc1ccc(C2=NOC(C(=O)N3CCCCCC3)C2)cc1OC (configuration not stated),-0.1,-3.5,-77.9*,-0.2,-83.0,-14.9
CCN(CC)S(=O)(=O)c1ccc(N2CCCCC2)c(NC(=O)C2CCN(C(=O)c3ccc(F)cc3)CC2)c1,.,.,7.1,.,-0.9,.
